Results from PubChem BioAssay (Tox21).
A number with no mark means an inactive call. Records with an inconclusive call do not appear. Entries that show only a call come without a potency. Calls of active or inactive are those of the source. The call rests on the fitted dose curve; in most records, active means well fitted curve in the direction sought with a large enough effect in the repeat runs; inconclusive means weak or mixed curves; inactive means no such curve, though single readings can be large; an effect the other way counts as inactive or inconclusive.

Experiments:
[1] = qHTS RealTime-Glo MT Cell Viability Assay in HEK293 cells - 16 hour (AID 1224872); further: nearly all actives have a fitted effect of over 50% in size; further: potency means the concentration at half of the fitted maximal effect
Summary of the method: (§1)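 HEK293 cells were seeded at 600 cells/well together with NanoLuc luciferase and cell-permeant prosubstrate, preincubated 5 h at 37 C/5% CO2, then given compound in DMSO by pintool. Luminescence from viable-cell prosubstrate reduction was read repeatedly over 40 h.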

[2] = qHTS RealTime-Glo MT Cell Viability Assay in HepG2 cells - 8 hour (AID 1224873); further: nearly all actives have a fitted effect of over 55% in size; further: potency means the concentration at half of the fitted maximal effect
Summary of the method: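 Real-time viability: cells seeded at 600 per well together with NanoLuc and cell-permeant prosubstrate, compounds added after 5 h incubation. Luminescence tracked at 0, 8, 16, 24, 32 and 40 h of exposure.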

[3] = qHTS RealTime-Glo MT Cell Viability Assay in HEK293 cells - 40 hour (AID 1224874); settings: RealTime-Glo luminescence; max response: active compounds read low; further: potency means the concentration at half of the fitted maximal effect; nearly all actives have a fitted effect of over 50% in size
Summary of the method: (§2)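 600 cells/well were plated with the nonlytic NanoLuc/prosubstrate reagent, pre-incubated 5 h, then given 23 nL of compound in DMSO. Incubation at 37 C for 40 h, with luminescence from viable-cell-reduced substrate read repeatedly from 0 h.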

[4] = qHTS RealTime-Glo MT Cell Viability Assay in HepG2 cells - 32 hour (AID 1224877); further: nearly all actives have a fitted effect of over 55% in size; further: potency means the concentration at half of the fitted maximal effect
Summary of the method: (§3)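 HepG2 cells were seeded at 600 cells/well together with NanoLuc luciferase and a cell-permeant prosubstrate, preincubated 5 h at 37 C/5% CO2, then pin-dosed with compounds in DMSO. Nonlytic luminescence from viable cells was read at each time point.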

[5] = A CellTox Green Cytotoxicity Assay to monitor cytotoxicity in HepG2 cells - 24 hour (AID 1224878); further: nearly all actives have a fitted effect of over 45% in size; further: potency means the concentration at half of the fitted maximal effect
Summary of the method: (§4)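 HepG2 cells, 600/well, preincubated 5 h with CellTox Green dye, then exposed to Tox21 compounds in DMSO at 37 C for up to 40 h. Dead-cell DNA fluorescence read at the indicated time point.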

[6] = A CellTox Green Cytotoxicity Assay to monitor cytotoxicity in HepG2 cells - 40 hour (AID 1224879); further: nearly all actives have a fitted effect of over 40% in size; further: potency means the concentration at half of the fitted maximal effect
Summary of the method: as §4

[7] = qHTS RealTime-Glo MT Cell Viability Assay in HEK293 cells - 0 hour (AID 1224880); further: top concentration of the series differs between compounds; nearly all actives have a fitted effect of over 45% in size
Summary of the method: as §2

[8] = A CellTox Green Cytotoxicity Assay to monitor cytotoxicity in HEK293 cells - 32 hour (AID 1224881); further: nearly all actives have a fitted effect of over 40% in size; further: potency means the concentration at half of the fitted maximal effect
Summary of the method: (§5)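 HEK293 cells, 600/well, were preincubated 5 hours and then exposed to compounds at 37 C for up to 40 hours. A cell-impermeant cyanine dye staining dead-cell DNA was read by fluorescence at 0, 8, 16, 24, 32 and 40 h time points.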

[9] = A CellTox Green Cytotoxicity Assay to monitor cytotoxicity in HepG2 cells - 0 hour (AID 1224882); further: nearly all actives have a fitted effect of over 35% in size
Summary of the method: as §4

[10] = A CellTox Green Cytotoxicity Assay to monitor cytotoxicity in HepG2 cells - 32 hour (AID 1224883); further: nearly all actives have a fitted effect of over 50% in size; further: potency means the concentration at half of the fitted maximal effect
Summary of the method: as §4

[11] = A CellTox Green Cytotoxicity Assay to monitor cytotoxicity in HEK293 cells - 8 hour (AID 1224884); further: nearly all actives have a fitted effect of over 35% in size; further: potency means the concentration at half of the fitted maximal effect
Summary of the method: as §5

[12] = qHTS RealTime-Glo MT Cell Viability Assay in HepG2 cells - 16 hour (AID 1224885); further: nearly all actives have a fitted effect of over 50% in size; further: potency means the concentration at half of the fitted maximal effect
Summary of the method: as §3

[13] = qHTS RealTime-Glo MT Cell Viability Assay in HEK293 cells - 24 hour (AID 1224886); further: nearly all actives have a fitted effect of over 50% in size; further: potency means the concentration at half of the fitted maximal effect
Summary of the method: as §1

[14] = A CellTox Green Cytotoxicity Assay to monitor cytotoxicity in HEK293 cells - 16 hour (AID 1224888); further: nearly all actives have a fitted effect of over 35% in size; further: potency means the concentration at half of the fitted maximal effect
Summary of the method: as §5

[15] = qHTS RealTime-Glo MT Cell Viability Assay in HepG2 cells - 0 hour (AID 1224889); further: nearly all actives have a fitted effect of over 50% in size; further: potency means the concentration at half of the fitted maximal effect
Summary of the method: as §3

[16] = A CellTox Green Cytotoxicity Assay to monitor cytotoxicity in HepG2 cells - 8 hour (AID 1224890); further: nearly all actives have a fitted effect of over 45% in size; further: potency means the concentration at half of the fitted maximal effect
Summary of the method: as §4

[17] = qHTS assay to identify small molecule antagonists of the estrogen receptor alpha (ER-alpha) signaling pathway using the BG1 cell line in the presence of 0.1 nM 17-beta-estradiol - cell viability counter screen (AID 1259241); further: nearly all actives have a fitted effect of over 40% in size; further: potency means the concentration at half of the fitted maximal effect
Summary of the method: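 Viability in VM7Luc4E2 cells after 22 hr compound exposure under 0.1 nM 17beta-estradiol stimulation, by CellTiter-Fluor.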

[18] = A CellTox Green Cytotoxicity Assay to monitor cytotoxicity in HEK293 cells - 24 hour (AID 1224875); further: nearly all actives have a fitted effect of over 45% in size; further: potency means the concentration at half of the fitted maximal effect
Summary of the method: as §5

[19] = A CellTox Green Cytotoxicity Assay to monitor cytotoxicity in HepG2 cells - 16 hour (AID 1224876); further: nearly all actives have a fitted effect of over 45% in size; further: potency means the concentration at half of the fitted maximal effect
Summary of the method: as §4

[20] = qHTS RealTime-Glo MT Cell Viability Assay in HEK293 cells - 8 hour (AID 1224887); further: nearly all actives have a fitted effect of over 50% in size; further: potency means the concentration at half of the fitted maximal effect
Summary of the method: as §2

SMILES | Potency [1] | Potency [2] | Potency [3] | Potency [4] | Potency [5] | Potency [6] | Potency [7] | Potency [8] | Potency [9] | Potency [10] | Potency [11] | Potency [12] | Potency [13] | Potency [14] | Potency [15] | Potency [16] | Potency [17] | Potency [18] | Potency [19] | Potency [20]
C=CC(C)(C)CC(=O)OC | 1.38 µM (active) | inactive | 1.55 µM (active) | inactive | inactive | inactive | inactive | inactive | inactive | inactive | inactive | inactive | 1.38 µM (active) | inactive | inactive | inactive | inactive | – | – | –
Cc1ccc(S(=O)(=O)NC2CCCCC2)cc1 | inactive | inactive | – | inactive | inactive | inactive | inactive | inactive | inactive | inactive | inactive | inactive | – | inactive | inactive | inactive | inactive | inactive | inactive | inactive
CCOC(=O)C(C)Oc1ccc(Oc2nc3ccc(Cl)cc3o2)cc1 (stereo not drawn) | 21.9 µM (active) | 15.5 µM (active) | – | – | inactive | inactive | inactive | inactive | inactive | inactive | inactive | – | 24.5 µM (active) | inactive | inactive | inactive | inactive | inactive | inactive | 21.9 µM (active)
O=C(CCCCCCCCC#CI)Oc1ccccc1 | inactive | – | 5.35 µM (active) | – | inactive | inactive | inactive | – | inactive | inactive | inactive | 15.1 µM (active) | inactive | inactive | inactive | inactive | inactive | inactive | inactive | inactive
CCCCCCCCCCCCCCC[C@H](O)[C@@H](N)CO | 21.3 µM (active) | – | 26.8 µM (active) | 26.8 µM (active) | 26.8 µM (active) | 26.8 µM (active) | inactive | 21.3 µM (active) | – | 26.8 µM (active) | 23.9 µM (active) | – | 21.3 µM (active) | 21.3 µM (active) | inactive | 23.9 µM (active) | inactive | 21.3 µM (active) | 23.9 µM (active) | –
O=C(N[C@@H](c1ccccc1)[C@@H]1CCCCN1)c1cccc(C(F)(F)F)c1Cl | – | inactive | 24.5 µM (active) | 43.6 µM (active) | – | 34.7 µM (active) | – | – | inactive | – | inactive | – | 24.5 µM (active) | inactive | inactive | inactive | – | – | – | –
CCCCC(=O)O[C@]1(C(=O)CO)[C@@H](C)C[C@H]2[C@@H]3CCC4=CC(=O)C=C[C@]4(C)[C@@]3(F)[C@@H](O)C[C@@]21C | – | – | – | inactive | inactive | inactive | inactive | inactive | inactive | inactive | inactive | – | – | inactive | 21.9 µM (active) | inactive | inactive | inactive | – | –
Cc1c(C(=O)NN2CCCCC2)nn(-c2ccc(Cl)cc2Cl)c1-c1ccc(Cl)cc1 | – | inactive | – | – | inactive | inactive | inactive | inactive | inactive | inactive | inactive | inactive | – | inactive | inactive | inactive | inactive | – | inactive | –
COC(=O)Nc1nc2ccc(C(=O)c3cccs3)cc2[nH]1 | – | inactive | 0.134 µM (active) | inactive | inactive | 0.107 µM (active) | inactive | inactive | inactive | – | inactive | inactive | – | inactive | inactive | inactive | inactive | – | inactive | –
CC(C)C(OC(=O)c1ccccc1)C(C)(C)COC(=O)c1ccccc1 (stereo not drawn) | – | inactive | – | inactive | inactive | inactive | inactive | inactive | inactive | inactive | – | inactive | – | inactive | inactive | inactive | inactive | inactive | inactive | inactive
O=C(N/N=C/c1ccc([N+](=O)[O-])o1)c1ccc(O)cc1 | – | – | – | – | inactive | – | – | – | inactive | – | inactive | – | – | inactive | inactive | inactive | 26.6 µM (active) | – | inactive | –
O=c1[nH]c2ccc(S(=O)CCN3CCC(Cc4ccc(F)cc4)CC3)cc2o1 (stereo not drawn) | – | inactive | – | inactive | inactive | – | inactive | inactive | inactive | inactive | inactive | inactive | – | inactive | – | inactive | – | – | inactive | –
CCCCN(CCCC)C(=S)SSC(=S)N(CCCC)CCCC | 48.5 µM (active) | – | 38.5 µM (active) | – | inactive | inactive | inactive | inactive | inactive | inactive | inactive | inactive | 48.5 µM (active) | inactive | inactive | inactive | inactive | – | inactive | 34.3 µM (active)
CO[C@H]1C=CO[C@@]2(C)Oc3c(C)c(O)c4c(O)c(c5c(c4c3C2=O)=NC2(CCN(CC(C)C)CC2)N=5)NC(=O)/C(C)=C\C=C/[C@H](C)[C@H](O)[C@@H](C)[C@@H](O)[C@@H](C)[C@H](OC(C)=O)[C@@H]1C | 42.7 µM (active) | – | 38.1 µM (active) | – | – | 47.9 µM (active) | – | – | inactive | 47.9 µM (active) | inactive | – | 38.1 µM (active) | inactive | inactive | inactive | 47.5 µM (active) | inactive | – | –
CCCCC1C(=O)N(c2ccccc2)N(c2ccc(O)cc2)C1=O (stereo not drawn) | – | inactive | – | 16.9 µM (active) | – | 10.7 µM (active) | inactive | – | inactive | 10.7 µM (active) | inactive | – | – | inactive | inactive | inactive | inactive | – | – | –
